According to PubChem BioAssay (EPA / NIEHS):
Several values for one entry are separate records, joined by “and”; a condition that tells them apart may be missing. Identical values can stand only once. More than one record can exist for a structure, and the calls need not agree. Activity calls are given as the source filed them. The calls were made as follows: active = hit-call score of the fitted dose curve at least 0.9, where 1 is the maximum; inactive = score below 0.9.

Legend:
[1] = read-out: Tissue plasminogen activator (tPA), PLAT (gene 5327); test: BSK_BE3C_tPA: BioMAP Diversity Plus: BE3C Assay for Tissue plasminogen activator (tPA) Biomarker Activity (AID 2283041); conditions: primary human bronchial epithelial cells; actives raise or lower the signal
Procedure, shortened: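 Human primary bronchial epithelial cells were dosed with chemical and tPA biomarker levels measured by ELISA 24 hours later. Activity was fitted bidirectionally against DMSO as negative control and baseline.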

[2] = read-out: Interleukin-8 (IL8), CXCL8 (gene 3576); test: BSK_CASM3C_IL8: BioMAP Diversity Plus: CASM3C Assay for Interleukin-8 (IL8) Biomarker Activity (AID 2283042); conditions: primary human coronary artery smooth muscle cells; actives raise or lower the signal;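 also: IL-8 protein level quantified by ELISA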
[3] = read-out: Human Leukocyte Antigen - DR isotype (HLADR), HLA-DRA (gene 3122); test: BSK_CASM3C_HLADR: BioMAP Diversity Plus: CASM3C Assay for Human Leukocyte Antigen - DR isotype (HLADR) Biomarker Activity (AID 2283043); conditions: primary human coronary artery smooth muscle cells; actives raise or lower the signal;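 also: cell-surface HLA-DR protein level quantified by ELISA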
[4] = read-out: Macrophage colony-stimulating factor (MCSF), CSF1 (gene 1435); test: BSK_CASM3C_MCSF: BioMAP Diversity Plus: CASM3C Assay for Macrophage colony-stimulating factor (MCSF) Biomarker Activity (AID 2283044); conditions: primary human coronary artery smooth muscle cells; actives raise or lower the signal;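 also: M-CSF protein amount quantified by ELISA after 24 h exposure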
[5] = read-out: Low-density lipoprotein receptor (LDLR), LDLR (gene 3949); test: BSK_CASM3C_LDLR: BioMAP Diversity Plus: CASM3C Assay for Low-density lipoprotein receptor (LDLR) Biomarker Activity (AID 2283045); conditions: primary human coronary artery smooth muscle cells; actives raise or lower the signal;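 also: LDLR protein level on the cell surface quantified by ELISA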
[6] = read-out: Monocyte Chemoattractant Protein-1 (MCP1), CCL2 (gene 6347); test: BSK_CASM3C_MCP1: BioMAP Diversity Plus: CASM3C Assay for Monocyte Chemoattractant Protein-1 (MCP1) Biomarker Activity (AID 2283046); conditions: primary human coronary artery smooth muscle cells; actives raise or lower the signal;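 also: MCP-1 level quantified by ELISA 24 h after dosing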
[7] = BSK_CASM3C_Proliferation: Cell Proliferation Assessment in the BioMAP Diversity Plus: CASM3C Assay (AID 2283047); conditions: primary human coronary artery smooth muscle cells;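 also: sulforhodamine B total protein stain as relative cell number at 560 nm; sub-confluent cells exposed 48 h before staining; fitted both ways against DMSO so gain or loss of cell number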
[8] = read-out: Monokine induced gamma interferon (MIG), CXCL9 (gene 4283); test: BSK_CASM3C_MIG: BioMAP Diversity Plus: CASM3C Assay for Monokine induced gamma interferon (MIG) Biomarker Activity (AID 2283048); conditions: primary human coronary artery smooth muscle cells; actives raise or lower the signal;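 also: MIG protein level measured by ELISA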
[9] = read-out: serum amyloid A (SAA), SAA1 (gene 6288); test: BSK_CASM3C_SAA: BioMAP Diversity Plus: CASM3C Assay for serum amyloid A (SAA) Biomarker Activity (AID 2283049); conditions: primary human coronary artery smooth muscle cells; actives raise or lower the signal;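 also: SAA protein level quantified by ELISA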
[10] = BSK_CASM3C_SRB: Viability Assessment in the BioMAP Diversity Plus: CASM3C Assay (AID 2283050); conditions: primary human coronary artery smooth muscle cells;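 also: total protein by SRB staining as cytotoxicity measure in parallel cultures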
[11] = read-out: Thrombomodulin, THBD (gene 7056); test: BSK_CASM3C_Thrombomodulin: BioMAP Diversity Plus: CASM3C Assay for Thrombomodulin Biomarker Activity (AID 2283051); conditions: primary human coronary artery smooth muscle cells; actives raise or lower the signal;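 also: thrombomodulin protein level measured by ELISA 24 h after dosing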
[12] = read-out: Tissue Factor, F3 (gene 2152); test: BSK_CASM3C_TissueFactor: BioMAP Diversity Plus: CASM3C Assay for Tissue Factor Biomarker Activity (AID 2283052); conditions: primary human coronary artery smooth muscle cells; actives raise or lower the signal;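 also: cell surface tissue factor protein level read by ELISA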
[13] = read-out: Interferon-gamma inducible Protein 10 (IP10), CXCL10 (gene 3627); test: BSK_hDFCGF_IP10: BioMAP Diversity Plus: hDFCGF Assay for Interferon-gamma inducible Protein 10 (IP10) Biomarker Activity (AID 2283053); conditions: primary human foreskin fibroblasts; actives raise or lower the signal
Procedure, shortened: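 Human foreskin fibroblast primary cells (hDFCGF system) were dosed with chemical and assayed at 24 h; IP-10 measured by ELISA. Activity fitted bidirectionally relative to DMSO negative control as baseline.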

[14] = read-out: Urokinase-type plasminogen activator receptor (uPAR), PLAUR (gene 5329); test: BSK_CASM3C_uPAR: BioMAP Diversity Plus: CASM3C Assay for Urokinase-type plasminogen activator receptor (uPAR) Biomarker Activity (AID 2283054); conditions: primary human coronary artery smooth muscle cells; actives raise or lower the signal;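 also: cell-surface uPAR protein level quantified by ELISA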
[15] = read-out: Vascular cell adhesion molecule 1 (VCAM1), VCAM1 (gene 7412); test: BSK_CASM3C_VCAM1: BioMAP Diversity Plus: CASM3C Assay for Vascular cell adhesion molecule 1 (VCAM1) Biomarker Activity (AID 2283055); conditions: primary human coronary artery smooth muscle cells; actives raise or lower the signal;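 also: VCAM-1 protein level quantified by ELISA on the cells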
[16] = read-out: Collagen III, COL3A1 (gene 1281); test: BSK_hDFCGF_CollagenIII: BioMAP Diversity Plus: hDFCGF Assay for Collagen III Biomarker Activity (AID 2283056); conditions: primary human foreskin fibroblasts; actives raise or lower the signal
Procedure, shortened: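 hDFCGF primary human dermal fibroblasts; 24 h chemical exposure; collagen III by ELISA; bidirectional curve fit vs DMSO baseline (gain or loss of signal).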

[17] = read-out: Epidermal growth factor receptor (EGFR), EGFR (gene 1956); test: BSK_hDFCGF_EGFR: BioMAP Diversity Plus: hDFCGF Assay for Epidermal growth factor receptor (EGFR) Biomarker Activity (AID 2283057); conditions: primary human foreskin fibroblasts; actives raise or lower the signal
Procedure, shortened: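 Primary human foreskin fibroblasts were exposed to compound for 24 h, after which cell-surface EGFR was quantified by ELISA. Activity was fitted bidirectionally against the DMSO negative control as baseline.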

[18] = read-out: Interleukin-8 (IL8), CXCL8 (gene 3576); test: BSK_hDFCGF_IL8: BioMAP Diversity Plus: hDFCGF Assay for Interleukin-8 (IL8) Biomarker Activity (AID 2283058); conditions: primary human foreskin fibroblasts; actives raise or lower the signal
Procedure, shortened: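 ELISA read-out of IL-8 from primary human foreskin fibroblast cultures taken 24 h after dosing; values are bidirectional fits relative to DMSO vehicle.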

[19] = BSK_hDFCGF_Proliferation: Cell Proliferation Assessment in the BioMAP Diversity Plus: hDFCGF Assay (AID 2283059); conditions: primary human foreskin fibroblasts;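 also: curves fitted for both rise and fall of signal versus DMSO baseline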
Procedure, shortened: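 Primary human foreskin fibroblasts, sub-confluent; […]; 10% TCA fix, 0.1% SRB stain, A560 total protein. Gain/loss fitted bidirectionally vs DMSO control.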

[20] = read-out: Macrophage colony-stimulating factor (MCSF), CSF1 (gene 1435); test: BSK_hDFCGF_MCSF: BioMAP Diversity Plus: hDFCGF Assay for Macrophage colony-stimulating factor (MCSF) Biomarker Activity (AID 2283060); conditions: primary human foreskin fibroblasts; actives raise or lower the signal
Procedure, shortened: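 ELISA read-out of M-CSF in human dermal foreskin fibroblast cultures, 24 h after chemical dosing; gain or loss of signal fitted bidirectionally relative to DMSO baseline.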

Measured: AC50

CCCCCCCCCCCCCCCS(=O)(=O)Oc1ccccc1
inactive: all assays above

CCCCCCCCCCCCCC[N+](C)(C)C
active: [1] 0.883 µM | [2] 10.8 µM | [3] 5.99 µM | [4] 4.57 µM | [5] 8.07 µM | [6] 5.83 µM | [7] 5.31 µM | [8] 11.8 µM | [9] 2.89 µM | [10] 5.35 µM | [11] 5.06 µM | [12] 5.36 µM | [13] 5.92 µM | [14] 5.05 µM | [15] 9.9 µM | [16] 1.59 µM | [17] 4.98 µM | [18] 14.1 µM | [19] 1.05 µM | [20] 2.81 µM

CCCCOCCO
inactive: all assays above

O=C(O)Cc1cc(I)c(Oc2cc(I)c(O)c(I)c2)c(I)c1
active: [1] 4.84 µM | [13] 8.02 µM | [15] 13.4 µM | [16] 4.05 µM | [17] 7.78 µM | [18] 22.2 µM | [19] 13.4 µM | [20] 14 µM
inactive: all other assays above

c1ccc2c(c1)Cc1ccccc1-2
inactive: all assays above

c1ccc2c(c1)ccc1ccccc12
inactive: all assays above

OCCC(F)(F)C(F)(F)C(F)(F)C(F)(F)C(F)(F)C(F)(F)C(F)(F)C(F)(F)F
inactive: [1] | [2] | [4] | [5] | [6] | [8] | [9] | [10] | [11] | [12] | [13] | [14] | [16] | [17] | [18] | [19] | [20]
active: [1] 11.6 µM and 14 µM | [2] 42.7 µM | [3] 20 µM and 27.5 µM and 18.9 µM | [4] 38.6 µM and 30 µM | [5] 58.8 µM and 55.4 µM | [6] 48.6 µM and 47.4 µM | [7] 20 µM and 22.5 µM and 21.8 µM | [8] 46.4 µM and 46.8 µM | [9] 43 µM and 37.9 µM | [10] 48.7 µM and 40.5 µM | [12] 30 µM and 18.4 µM | [13] 14.6 µM and 11.2 µM | [14] 42.3 µM and 43.7 µM | [15] 12.3 µM and 23.2 µM and 11.5 µM | [16] 18.3 µM and 11.9 µM | [18] 19.2 µM and 17.4 µM | [19] 11.4 µM and 5.06 µM | [20] 13.8 µM and 12.1 µM

CC(C)(C)CC(C)(C)c1ccc(O)c(-n2nc3ccccc3n2)c1
active: [3] 15.7 µM | [4] 28.8 µM | [5] 20 µM | [7] 29.8 µM | [9] 32.4 µM | [11] 22.7 µM | [13] 14.6 µM | [17] 14.2 µM | [19] 6.71 µM | [20] 5.47 µM
inactive: [1] | [2] | [6] | [8] | [10] | [12] | [14] | [15] | [16] | [18]

Cc1cc(C)c(O)c(C)c1
inactive: all assays above

Nc1cccc2c(N)cccc12
active: [13] 29.1 µM | [19] 5.91 µM | [20] 12.9 µM
inactive: all other assays above

Oc1cc2ccccc2c2ccccc12
inactive: [11] | [17]
active: [1] 14.7 µM | [2] 10.6 µM | [3] 7.47 µM | [4] 8.24 µM | [5] 10.1 µM | [6] 11.4 µM | [7] 10.5 µM | [8] 11.9 µM | [9] 11.3 µM | [10] 11.2 µM | [12] 10.5 µM | [13] 2 µM | [14] 11.2 µM | [15] 8.3 µM | [16] 1.9 µM | [18] 3.94 µM | [19] 1.56 µM | [20] 2.72 µM

CC(=O)CC(C)(C)O
inactive: all assays above

CCCCC(CC)COC(=O)CCCCC(=O)OCc1ccccc1 (centres undefined)
inactive: all assays above

CC1=C(/C=C/C(C)=C/C=C/C(C)=C/C(=O)O)C(C)(C)CCC1
active: [3] 26.3 µM | [7] 20 µM | [11] 8.15 µM | [13] 30.2 µM | [15] 20 µM | [16] 15 µM | [18] 38.9 µM | [19] 7.76 µM | [20] 25.2 µM
not listed: [10]
inactive: all other assays above

COCC(C)O (centres undefined)
inactive: all assays above

ClC1=C(Cl)C(Cl)(Cl)C(Cl)=C1Cl
active: [1] 6.77 µM | [2] 9.09 µM | [3] 4.27 µM | [4] 6.59 µM | [5] 5.87 µM | [6] 7.68 µM | [7] 2.76 µM | [8] 7.3 µM | [9] 6.33 µM | [10] 7.64 µM | [12] 1.92 µM | [13] 9.62 µM | [14] 6.99 µM | [15] 5.1 µM | [16] 14 µM | [18] 17 µM | [19] 4.2 µM | [20] 9.09 µM
inactive: [11] | [17]

CCCCCCCC(=O)O
inactive: all assays above

CCCCCCCCCCCCc1ccccc1S(=O)(=O)O
active: [1] 6.79 µM | [13] 10.6 µM | [15] 11.2 µM | [16] 8.62 µM | [18] 13.5 µM | [19] 9.26 µM | [20] 11.4 µM
inactive: all other assays above

CCCCCCCCOC(=O)CCCCCCCCC(=O)OCCCCCCCC
inactive: all assays above

CCc1nn(C2CCCCC2)c2cc(C3(C#N)CCC(C(=O)O)CC3)ccc12 (centres undefined)
active: [3] 4.52 µM | [4] 0.657 µM | [5] 1.47 µM | [6] 7.23 µM | [7] 4.09 µM | [8] 13.1 µM | [13] 4.83 µM | [14] 1.03 µM | [15] 5.03 µM | [16] 1.75 µM | [17] 1.26 µM | [19] 4.27 µM | [20] 5.16 µM
inactive: [1] | [2] | [9] | [10] | [11] | [12] | [18]

CN1CCN(c2ccccc2/C=C2\SCCN(c3ccc(Cl)c(Cl)c3)C2=O)CC1
active: [1] 25.7 µM | [5] 2.95 µM | [7] 20 µM | [10] 20 µM | [13] 30.7 µM | [16] 13.7 µM | [18] 32.3 µM | [19] 5.54 µM | [20] 23.5 µM
inactive: all other assays above
